Reference: PubChem BioAssay (NCI)
This is part of a sample that, as a whole, favours compounds with a hit. Of some 83,000 tested, about 20% had one in any assay.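 Treatment: one concentration, 48 hours, 96-well format. Scoring: percent growth, with anything below 10 considered active.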 Calls of active or inactive are those of the source.

Legend:
Experiment in all cases: NCI-60 one-dose screen, 48 h (100 = growth as untreated, 0 = no growth, -100 = all killed)
Conditions in all cases: 10 µM
SK-MEL-2 melanoma = test system: SK-MEL-2 melanoma
EKVX NSCLC = test system: EKVX NSCLC
SN12C renal = test system: SN12C renal
UO-31 renal = test system: UO-31 renal
TK-10 renal = test system: TK-10 renal
ACHN renal = test system: ACHN renal
CAKI-1 renal = test system: CAKI-1 renal
CCRF-CEM leukemia = test system: CCRF-CEM leukemia
MOLT-4 leukemia = test system: MOLT-4 leukemia
A498 renal = test system: A498 renal

Measured: growth

COc1ccccc1-n1c(-c2sc(NC(C)=O)nc2C)n[nH]c1=S
inactive: SK-MEL-2 melanoma 106% | EKVX NSCLC 67.6% | SN12C renal 101% | UO-31 renal 70.1% | TK-10 renal 130% | ACHN renal 108% | CAKI-1 renal 81% | CCRF-CEM leukemia 97.3% | MOLT-4 leukemia 92.9%

COc1ccc(-c2cc(-c3ccccc3)nc(SCCCC(=O)NO)n2)cc1
active: SK-MEL-2 melanoma -7.04% | EKVX NSCLC -23.3% | SN12C renal -8.2% | UO-31 renal -52% | TK-10 renal 6.16% | ACHN renal -17.8% | CAKI-1 renal -16.4% | A498 renal -44.3% | MOLT-4 leukemia 4.82%

O=C1CCn2c1c(O)c1ccccc1c2=O
inactive: SK-MEL-2 melanoma 126% | EKVX NSCLC 94% | SN12C renal 108% | UO-31 renal 96.5% | TK-10 renal 107% | ACHN renal 111% | CAKI-1 renal 86.3% | CCRF-CEM leukemia 99.6% | MOLT-4 leukemia 106%

COc1ccc(-c2nn(-c3cccc(Cl)c3)cc2-c2cc(-c3ccccc3)[nH]c(=O)c2C#N)cc1
active: TK-10 renal -12.8%
inactive: SK-MEL-2 melanoma 56.7% | EKVX NSCLC 57.2% | SN12C renal 67.7% | UO-31 renal 24.7% | ACHN renal 11% | CAKI-1 renal 40.8% | CCRF-CEM leukemia 91.7% | MOLT-4 leukemia 79.6%

CN1CCc2c(sc3nc4n(-c5ccc(Cl)cc5)c(=O)[nH]n4c(=O)c23)C1
inactive: SK-MEL-2 melanoma 96.5% | EKVX NSCLC 101% | SN12C renal 107% | UO-31 renal 89.7% | TK-10 renal 88.3% | ACHN renal 106% | CAKI-1 renal 93.1% | MOLT-4 leukemia 99.1%

Cc1ccc(-n2c(C)nn3c(=O)c4c5c(sc4nc23)CN(C)CC5)cc1
inactive: SK-MEL-2 melanoma 95% | EKVX NSCLC 95% | SN12C renal 97.6% | UO-31 renal 83.2% | TK-10 renal 82.4% | ACHN renal 101% | CAKI-1 renal 88.5% | MOLT-4 leukemia 97.9%

CC(=O)C1N=NCC1c1ccccc1 (stereo unspecified)
inactive: SK-MEL-2 melanoma 97.3% | EKVX NSCLC 101% | SN12C renal 88.7% | UO-31 renal 92.3% | TK-10 renal 96.1% | ACHN renal 95.8% | CAKI-1 renal 95.4% | CCRF-CEM leukemia 104% | MOLT-4 leukemia 96.7%

Cn1c2ccccc2c2c3[nH][nH]c(=O)c3c3c4ccccc4[nH]c3c21
inactive: SK-MEL-2 melanoma 10.9% | EKVX NSCLC 49% | SN12C renal 16.1% | TK-10 renal 93% | CAKI-1 renal 60.2%
active: UO-31 renal -26.9% | ACHN renal -8.79% | MOLT-4 leukemia 5.9%

O=C(CCCNC(=O)c1nc(-c2ccccc2)n(-c2ccccc2)n1)NO
inactive: SK-MEL-2 melanoma 97.9% | EKVX NSCLC 96.8% | SN12C renal 101% | UO-31 renal 94.5% | TK-10 renal 85.9% | ACHN renal 114% | CAKI-1 renal 98% | MOLT-4 leukemia 101%

Cc1c2c[n+](C(C)C)ccc2c(C)c2c1[nH]c1ccccc12
inactive: SK-MEL-2 melanoma 12.3% | EKVX NSCLC 29.4% | UO-31 renal 72.1% | TK-10 renal 54% | ACHN renal 85.7% | CAKI-1 renal 96% | MOLT-4 leukemia 14.8%
active: SN12C renal -11.8%

O=C1c2ccccc2-c2c1c1cccnc1c(=O)n2C[C@H](O)CO
inactive: SK-MEL-2 melanoma 101% | EKVX NSCLC 79.3% | SN12C renal 35.6% | UO-31 renal 49.9% | TK-10 renal 84.7% | ACHN renal 27.6% | CAKI-1 renal 65.5%
active: MOLT-4 leukemia 9.69%

CCOC(=O)c1sc2ncnc(Nc3ccc(NC(=O)Nc4ccc(Cl)cc4)cc3)c2c1C
inactive: SK-MEL-2 melanoma 87.2% | EKVX NSCLC 74.4% | SN12C renal 60.5% | UO-31 renal 54.9% | TK-10 renal 89.4% | ACHN renal 64.4% | CAKI-1 renal 83.9% | MOLT-4 leukemia 66.3%

CCOC(=O)CSc1nc(-c2cc(OC)ccc2OC)cc(-c2ccc(OC)cc2)c1C#N
inactive: SK-MEL-2 melanoma 84.3% | EKVX NSCLC 74.1% | SN12C renal 79.5% | UO-31 renal 63% | TK-10 renal 75.7% | ACHN renal 76.7% | CAKI-1 renal 83.4% | MOLT-4 leukemia 76.6%

CN1CCc2c(sc3nc4n(-c5ccc(Cl)cc5)cnn4c(=O)c23)C1
inactive: SK-MEL-2 melanoma 118% | EKVX NSCLC 87.2% | SN12C renal 98.9% | UO-31 renal 84.1% | TK-10 renal 116% | ACHN renal 109% | CAKI-1 renal 97.4% | MOLT-4 leukemia 104%

Cc1cc(NC(=O)c2ccc(C)c(Nc3nccc(-c4cccnc4)n3)c2)cc(-n2cnc(C)c2)c1
inactive: SK-MEL-2 melanoma 83.5% | SN12C renal 27.5% | CCRF-CEM leukemia 38.1% | MOLT-4 leukemia 14.3%
active: EKVX NSCLC -56.9% | UO-31 renal -55% | TK-10 renal -20.5% | ACHN renal -13.7% | CAKI-1 renal -80.2%

CCc1ccc(C2=NN(c3ccc(S(C)(=O)=O)cc3)C(=O)CC2)cc1
inactive: SK-MEL-2 melanoma 36.9% | EKVX NSCLC 60.4% | SN12C renal 31.4% | UO-31 renal 33.3% | TK-10 renal 71.1% | ACHN renal 46% | CAKI-1 renal 16.7% | CCRF-CEM leukemia 15.6% | MOLT-4 leukemia 15.3%

COCCn1cc(-c2nc(-c3cccnc3)cs2)c2cc(F)ccc21
inactive: SK-MEL-2 melanoma 106% | EKVX NSCLC 90.8% | SN12C renal 95.7% | UO-31 renal 107% | TK-10 renal 80.4% | ACHN renal 101% | CAKI-1 renal 103% | MOLT-4 leukemia 79.3%

Clc1nc2ccccc2cc1Cn1nnc(Cc2ccccc2)n1
inactive: SK-MEL-2 melanoma 58.8% | EKVX NSCLC 36.1% | SN12C renal 70.3% | TK-10 renal 60.9% | ACHN renal 52.2% | CAKI-1 renal 40.5% | MOLT-4 leukemia 43.1%
active: UO-31 renal -81%

COc1ccc2nc(Cl)c(Cn3nnc(Cc4ccccc4)n3)cc2c1
inactive: SK-MEL-2 melanoma 49.6% | EKVX NSCLC 24.5% | SN12C renal 57.3% | UO-31 renal 14.7% | TK-10 renal 34.9% | ACHN renal 41.5% | CAKI-1 renal 43.9% | MOLT-4 leukemia 10.3%

Nc1ccc(-c2cccs2)cc1NC(=O)c1ccc(CCCC(=O)Nc2ccc(C3CC3N)cc2)cc1 (stereo unspecified)
inactive: SK-MEL-2 melanoma 69.6% | EKVX NSCLC 73.9% | SN12C renal 80.3% | UO-31 renal 75.8% | TK-10 renal 55.6% | ACHN renal 83.5% | CAKI-1 renal 88.7% | MOLT-4 leukemia 47%

COc1cc2c3c(n(C4CCN(C)CC4)c(=O)c2cc1OC)-c1cc2c(cc1C3=O)OCO2
inactive: SK-MEL-2 melanoma 80.8% | EKVX NSCLC 69.4% | SN12C renal 43.4% | UO-31 renal 52.4% | TK-10 renal 86.9% | ACHN renal 57.2% | CAKI-1 renal 75.6% | MOLT-4 leukemia 29.5%

COc1ccc([C@H]2[C@H](C(=O)Nc3cccnc3)c3ccccc3C(=O)N2c2ccccc2)cc1
inactive: SK-MEL-2 melanoma 86.2% | EKVX NSCLC 94.5% | SN12C renal 99.4% | UO-31 renal 99.5% | TK-10 renal 93% | ACHN renal 90.3% | CAKI-1 renal 93.7% | MOLT-4 leukemia 77.5%

c1cncc(-c2csc(-c3c[nH]c4ccccc34)n2)c1
inactive: SK-MEL-2 melanoma 97.3% | EKVX NSCLC 50.6% | SN12C renal 85.9% | UO-31 renal 66.5% | TK-10 renal 125% | ACHN renal 88% | CAKI-1 renal 88.3% | MOLT-4 leukemia 79.8%

CC(=O)[C@H]1CC[C@]2(C)[C@@H]1CC[C@@H]1[C@@]3(C)CC(CCC#N)(CCC#N)C(=O)C(C)(C)[C@@H]3CC[C@]12C
inactive: SK-MEL-2 melanoma 102% | EKVX NSCLC 91.8% | SN12C renal 91.8% | UO-31 renal 82% | TK-10 renal 104% | ACHN renal 95.2% | A498 renal 88.9%

COc1cc2c3c(n([C@@H]4CCOC4)c(=O)c2cc1OC)-c1cc2c(cc1C3=O)OCO2
inactive: SK-MEL-2 melanoma 94% | EKVX NSCLC 64.2% | SN12C renal 18.3% | TK-10 renal 99.7% | CAKI-1 renal 23.2% | MOLT-4 leukemia 20.4%
active: UO-31 renal 5.77% | ACHN renal 0.739%

Nc1nc(-c2cccnc2)nc2c1sc(=S)n2-c1ccccc1
inactive: SK-MEL-2 melanoma 101% | EKVX NSCLC 101% | SN12C renal 98.6% | UO-31 renal 97.2% | TK-10 renal 93.5% | ACHN renal 107% | CAKI-1 renal 98.7% | MOLT-4 leukemia 96.9%

Nc1ccccc1NC(=O)c1ccc(CCCC(=O)Nc2ccc(C3CC3N)cc2)cc1 (stereo unspecified)
inactive: EKVX NSCLC 53.5% | SN12C renal 43.8% | UO-31 renal 62.8% | ACHN renal 52% | CAKI-1 renal 96.2% | MOLT-4 leukemia 22.6%
active: SK-MEL-2 melanoma -4.46% | TK-10 renal 8.6%

N#Cc1c(-c2ccc(Cl)cc2)cc(-c2cc(O)ccc2O)nc1N
inactive: SK-MEL-2 melanoma 31.2% | EKVX NSCLC 42.9% | UO-31 renal 59% | TK-10 renal 79.6% | CAKI-1 renal 82.8% | MOLT-4 leukemia 11.3%
active: SN12C renal -2.03% | ACHN renal 8.35%

C=C/C(C)=C/C[C@]1(C)[C@H](C)[C@@H](OC(=O)CCC)[C@H](O)[C@@]23C(=C[C@H](OC)C[C@@H]12)[C@@H](OC(=O)CCC)O[C@H]3OC(C)=O
active: SK-MEL-2 melanoma -70.5% | EKVX NSCLC -33.7% | SN12C renal -51.9% | UO-31 renal -90.7% | TK-10 renal -95.1% | ACHN renal -94.4% | CAKI-1 renal 0.0055% | MOLT-4 leukemia -12.8%

O=C(Nc1ccccc1)Nc1ncnc2c1ncn2-c1ccccc1
inactive: SK-MEL-2 melanoma 104% | EKVX NSCLC 78.5% | SN12C renal 83.3% | UO-31 renal 69.4% | TK-10 renal 75.2% | ACHN renal 22.2% | CAKI-1 renal 82.5% | MOLT-4 leukemia 94.1%
